Compound activity from PubChem BioAssay.
RXFP1 agonist: qHTS Assay for Agonists of the Relaxin Receptor RXFP1; Relaxin receptor 1 (Homo sapiens), Q9HBX9; HEK293T-RXFP1 cAMP TR-FRET, 30 min; response scale: percent of porcine relaxin response, buffer zero; Potency, µM (doses to about 57.5 µM), for the others: at the highest dose activation, most hits filed as activators; 370,000 compounds, 0.3% hits; further: potency means the concentration at half of the fitted maximal effect; on the % scale 0 is the no-effect control and ±100 the full control effect; nearly all actives have a fitted effect of over 60% in size
Target sequence (Q9HBX9 whole entry, looked up): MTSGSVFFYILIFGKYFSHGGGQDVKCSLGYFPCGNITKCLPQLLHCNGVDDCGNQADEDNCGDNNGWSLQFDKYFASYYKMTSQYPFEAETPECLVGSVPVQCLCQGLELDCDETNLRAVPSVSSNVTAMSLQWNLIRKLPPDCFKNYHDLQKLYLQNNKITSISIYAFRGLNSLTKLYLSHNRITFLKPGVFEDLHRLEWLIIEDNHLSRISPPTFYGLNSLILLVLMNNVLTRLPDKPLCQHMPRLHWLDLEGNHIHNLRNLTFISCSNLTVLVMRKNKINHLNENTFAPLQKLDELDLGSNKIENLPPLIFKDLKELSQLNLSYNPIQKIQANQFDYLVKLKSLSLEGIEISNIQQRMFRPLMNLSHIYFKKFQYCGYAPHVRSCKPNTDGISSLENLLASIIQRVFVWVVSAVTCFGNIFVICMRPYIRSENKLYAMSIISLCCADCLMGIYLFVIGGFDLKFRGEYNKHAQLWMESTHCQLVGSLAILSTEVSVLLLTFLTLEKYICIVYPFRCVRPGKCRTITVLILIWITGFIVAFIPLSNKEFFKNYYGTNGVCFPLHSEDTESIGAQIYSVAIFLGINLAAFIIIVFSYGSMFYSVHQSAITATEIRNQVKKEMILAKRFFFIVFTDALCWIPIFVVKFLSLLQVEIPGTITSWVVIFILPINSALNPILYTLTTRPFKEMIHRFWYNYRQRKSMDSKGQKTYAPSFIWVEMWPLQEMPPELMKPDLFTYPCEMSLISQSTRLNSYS
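cAMP rise read by TR-FRET after 30 min, 37C compound exposure (up to 58 uM) in RXFP1-transfected HEK293 cells with Ro 20174 present. EC50 from Hill-equation fits, with 29 nM porcine relaxin as 100% and buffer as basal.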
miR-21 reporter: qHTS Assay for Modulators of miRNAs and/orActivators of miR-21; Potency, µM (highest dose often 38.3 µM), for inactives: at the highest dose activity change, positive = activation, usual class: activators; 340,000 tested, under 10 active; HeLa miR-21 FLuc reporter, luciferase, 48 h;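 further: % of control where 0% means no effect; miR-21 action dims this reporter so a rising signal means less miR-21 action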
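HeLa miR-21-FLuc reporter line, endogenous miR-21; 2000 cells/well in DMEM/10% FBS; compound titration up to ~40uM final, 48 h, 37 degree Celsius; luciferase detection reagent, 15 min lysis, CCD luminescence.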
KinaseGlo FLuc: Counterscreen for Luciferase (Kinase-Glo TM) Inhibition | Potency, µM (series often up to 38.3 µM), inactives show at the top dose activity change, negative = inhibition, actives largely listed as inhibitors | AID 1379, 2008 | Luciferin 4-monooxygenase (Photuris pensylvanica), Q27757 | Kinase-Glo luciferase, ATP luminescence, 8 min | 200,000 compounds, 0.28% hits; further: potency means the concentration at half of the fitted maximal effect; on the % scale 0 is the no-effect control and ±100 the full control effect; nearly all actives have a fitted effect of over 60% in size
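Substrate mix (final 50 mM imidazole pH 7.2, 50 mM KCl, 7 mM MgCl2, 10 uM ATP, 0.01% Tween 20, 0.05% BSA) plus pin-tool compound, then Kinase-Glo detection mix; 8 min ambient, luminescence read.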
RXFP1 antag: qHTS Assay for Antagonists of the Relaxin Receptor RXFP1. 350,000 compounds, 0.59% hits. activity change, negative = inhibition, % at 57.5 µM. AID 1259400, 2018. HEK293-RXFP1, relaxin-stimulated cAMP HTRF, 30 min; hits give low values;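 active means activity change of -60% or lower, but not beyond a set lower limit; inconclusive means change between -60% and -40%, or beyond the set limit; inactive means change above -40%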; further: on the % scale 0 is the no-effect control and ±100 the full control effect
gsp antagonist: qHTS for Antagonists of gsp, the Etiologic Mutation Responsible for Fibrous Dysplasia/McCune-Albright Syndrome: qHTS. 340,000 compounds, 0.4% hits. Potency, µM (highest dose often 76.9 µM), for inactives: top-dose activity change, negative = inhibition, usual class: inhibitors. gsp-mutant cells, cAMP HTRF, 30 min; calls by dose curve; cell line not stated here;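 further: intracellular cAMP measured with PDE inhibitor Ro 20-1724 present during compound exposure; potency means the concentration at half of the fitted maximal effect; on the % scale 0 is the no-effect control and ±100 the full control effect; nearly all actives have a fitted effect of over 65% in size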
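G418-selected cells were plated in DMEM/10% FBS for 16-24 h at 37C, then treated with compounds plus the PDE inhibitor […] (300 uM solution added) for 30 min at 37C. Intracellular cAMP was measured by HTRF after 30 min lysis at room temperature.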
gsp ag: qHTS for Agonist of gsp, the Etiologic Mutation Responsible for Fibrous Dysplasia/McCune-Albright Syndrome: qHTS. 340,000 compounds, 0.13% hits. Potency, µM (highest dose often 76.9 µM), without a hit: at the highest dose activation (cAMP increase), hits mostly activators. AID 624287, 2012. gsp mutant cells, cAMP HTRF, 30 min; active means well fitted activation curve with a large enough effect; inconclusive means small, poorly fitted or top-dose-only effect, or another doubt; inactive means no such curve, though single readings can be large or run the other way; cell line not stated here;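 further: phosphodiesterase inhibitor Ro 20-1724 added with compounds to block cAMP breakdown; potency means the concentration at half of the fitted maximal effect; nearly all actives have a fitted effect of over 60% in size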
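Cells stably selected in G418 were plated at 2000/well, grown 16-24 hr, then given compounds in DMSO with the PDE inhibitor […] (300 uM solution added) for 30 min at 37C; cAMP was read by HTRF.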
Starred values were filed as active, the others as inactive; u = inconclusive; x = no result given; [ ] = dose if it differs, or a comment. Shown are actives, neighbours in structure and some others; about 1% of the full set was active somewhere. Unless noted, the call rests on the fitted dose curve; in most records, active means well fitted curve in the direction sought with a large enough effect; inconclusive means small, poorly fitted or top-dose-only effect, or another doubt; inactive means no such curve, though single readings can be large; an effect the other way counts as inactive or inconclusive.

SMILES	RXFP1 agonist	miR-21 reporter	KinaseGlo FLuc	RXFP1 antag	gsp antagonist	gsp ag
Brc1cc(Br)c2ncnc(N3CCCCC3)c2c1	25µM*	-8%	-2%	29	3%	14µM*
Clc1ccc(OCCCNCc2ccccc2)c(Br)c1	-2%	-14%	-2%	-77*	7%	-57%
COc1ccc(Br)cc1CNC(=O)C(C)n1nc(C)n2c(cc3occc32)c1=O (stereo not drawn)	0%	-6%	x	3	x	x
O=C1c2[nH]nc(-c3ccccc3O)c2C(c2ccc(Cl)cc2)N1Cc1ccco1 (stereo not drawn)	0%	24%	x	-111*	x	x
COCc1cc(CN(C)C(=O)C2CCC(=O)N(Cc3cccc(OC)c3)C2)[nH]n1 (stereo not drawn)	-1%	3%	x	-78*	10%	6%
Cc1cccc(OCC(=O)Nc2c(C(=O)Nc3ccc(F)cc3)oc3ccccc23)c1	10%	-18%	x	x	x	x
COC(=O)Cc1c(C)c2c(O)cc(C)cc2oc1=O	16µM*	-13%	4%	33	32%	u
O=c1[nH]cnc2c1c(-c1ccccc1)cn2-c1ccccc1	0%	-19%	x	-75*	-15%	6%
NS(=O)(=O)c1ccc(CCNc2ncnc3c2cnn3-c2cccc(Cl)c2)cc1	3%	0%	x	-84*	x	x
C/C(=N/NC(=O)c1ccccn1)c1ccco1	0%	0%	7.1µM*	32	11%	-21%
Cc1ccccc1OCCC(=O)OCC(=O)NC1CC1	1%	x	x	-1	3%	-1%[15.4 µM]
O=C(N/N=C/c1c(Cl)cccc1Cl)c1n[nH]c2c1CCCC2	2%	-51%	8.9µM*	2	-27%	-1%
CC(C)Oc1ccc(C(CCN)C2CCCCC2)cc1 (stereo not drawn)	0%	u	x	-75*	13%	0%
COc1ccc(N(C)S(=O)(=O)c2ccc3c(c2)CCN3C(=O)C2CC2)c(OC)c1	2%	-1%	x	-8	28µM*	-33%
CCOCCn1ccc2c(OCC(=O)Nc3ccc(OC)c(OC)c3)cccc2c1=O	0%	x	x	-9	35µM*	-23%[15.4 µM]
CC(=O)Nc1ccc2c3c(cccc13)C(=O)N(c1ccccc1)C2=O	15%	-1%	5%	-18	-8%	35µM*
c1ccc(-c2c(-c3ccccc3)n(Cc3ccco3)c3ncnc(NCCCn4ccnc4)c23)cc1	5%	u	-1%	-65*	-4%	-43%
Cc1cc(C)c(C)c(S(=O)(=O)N2CCN(c3ncnc4ccccc34)CC2)c1C	3%	x	x	-19	35µM*	0%
COCCn1c(C)cc(C2=NNC(=NC3CC3)SC2)c1C	-1%	u	7.1µM*	-30	4%	0%[15.4 µM]
COC(=O)C1=C(C)N(Cc2ccccc2)C(=NCc2ccc(OC)cc2)N[C@H]1c1ccc(Br)cc1	1%	1%	x	x	x	x
Cc1ccccc1NC(=O)c1c(C)[nH]c(=S)c(C#N)c1-c1ccc(Cl)cc1	8%	-2%	x	-18	1%	-1%[15.4 µM]
CC(C)(C)c1ccc(C(=O)CCCCl)cc1	x	x	x	-7	x	x
CCc1ccc(CNC(=O)c2cc(-c3ccc(Br)s3)nc3ccccc23)cc1	u	-1%	x	-10	x	x
O=C(N/N=C/c1ccc(O)c(Br)c1)c1cc2c(ccc3ccccc32)o1	0%	-4%	x	-3	-15%	11%
CCc1ccc2oc(C(=O)NCc3ccc(S(N)(=O)=O)cc3)c(C)c2c1	17%	-16%	3%	-120*	-1%	18%
SMILES	RXFP1 agonist	miR-21 reporter	KinaseGlo FLuc	RXFP1 antag	gsp antagonist	gsp ag
CC(=O)Oc1ccc2c(=O)c(-c3nc4ccccc4s3)coc2c1	1%	-50%	10µM*	-22	1%	9%[15.4 µM]
COCCCN1C(=O)C(O)=C(C(=O)c2ccc(C)o2)C1c1cccc(Br)c1 (stereo not drawn)	u	-7%	2%	22	11%	13µM*
Cc1cccc(N2CCN(S(=O)(=O)c3ccc4c(c3)NC(=O)CO4)CC2)c1C	1%	6%	x	1	15%	u
CCN(CC)C(=O)CSc1nc2ccc(NC(=O)CSc3nnc(COc4ccccc4C)n3C)cc2s1	2%	12%	-2%	-13	-27%	-13%
O=C(c1ccc2c(c1)N(Cc1ccccc1)C(=O)c1ccccc1S2(=O)=O)N1CCc2ccccc21	1%	10%	x	-5	x	x
O=C(Nc1cccc(C(F)(F)F)c1)c1ccc2nc(-c3ccco3)c(-c3ccco3)nc2c1	-3%	16%	-9%	-97*	-9%	-29%
Cc1ccc(-c2nnc3ccc(SCC(=O)NCc4ccco4)nn23)cc1	9%	0%	0%	16	0%	34%
O=C(c1ccncc1)N1CCN(C2CCCCC2)CC1	0%	1%	-3%	-32	5%	1%[15.4 µM]
COc1cc(C2C(=O)N(C3CCCCC3)CC(=O)N2C2CCCC2)ccc1OC(C)C (stereo not drawn)	1%	-4%	x	4	x	x
Cn1c(SCc2cccc([N+](=O)[O-])c2)nc2c(c1=O)SCC2	3%	20%	-2%	10	35µM*	3%
CC1OC(CC(=O)O)CC2=C1C(=O)c1c(O)cccc1C2=O (stereo not drawn)	x	x	x	-63*	u	38%
Cc1cccc(N(CC(=O)NCc2ccccc2)S(C)(=O)=O)c1C	-1%	0%	x	-1	x	x
O=C(/C=C/c1ccccc1)NC(=S)Nc1ccc(CN2CCOCC2)cc1	2%	4%	1%	-63*	u	-2%[15.4 µM]
c1ccn2c(SCc3ccc4c(c3)OCCO4)nnc2c1	0%	-51%	-5%	x	0%	u
CC(=O)c1ccc(-c2ccc(C(=O)N3CCN(c4ccc(F)cc4)CC3)o2)cc1	2%	7%	3%	-5	28µM*	0%
CCCCOc1ccc(S(=O)(=O)Nc2cccc(-c3ccc(N4CCOCC4)nn3)c2)cc1	2%	-24%	x	-17	x	x
COc1cccc(NC(=O)Cn2c(=O)n(CCc3cccc(C)c3)c(=O)c3ccccc32)c1	29%	-9%	x	x	x	x
CN(C)S(=O)(=O)c1cccc(NC(=S)Nc2cccc3cnccc23)c1	-5%	u	x	-71*	-13%	19%
Cc1sc2ncnc(N3CCC(C(=O)NCC(=O)Nc4ccc(F)c(F)c4)CC3)c2c1C	2%	22%	x	-36	40µM*	-8%
CCOc1ccc(NC(=O)c2ccccn2)cc1	0%	u	13µM*	x	-1%	u
COc1ccccc1CNC(=O)CSc1ncc2c(n1)-c1ccc(Cl)cc1N(Cc1ccccc1)S2(=O)=O	4.5µM*	0%	x	7	x	x
